Source: the supplement of paper PMC4709259
Structures can show the parent of a compound that is named as a salt. ± gives the standard deviation.

These compounds were tested on Jurkat (assay: cell count relative to DMSO control (fraction of control); higher = more cells (less growth inhibition)). Conditions: 48 h.
With CC(=O)Nc1ccc(O)cc1 [Acetaminophen] (concentration: 25 µM) the cell count was 0.891 ± 0.031. NNCCc1ccccc1 [Phenelzine Sulfate] (concentration: 25 µM) was tested, and the cell count was 0.882 ± 0.12. For Cc1c(-c2ccccc2)oc2c(C(=O)OCCN3CCCCC3)cccc2c1=O [Flavoxate·HCl] (concentration: 25 µM), the cell count was 1.01 ± 0.062. For CCOC(=O)O[C@]1(C(=O)OCCl)CC[C@H]2[C@@H]3CCC4=CC(=O)C=C[C@]4(C)[C@H]3[C@@H](O)C[C@@]21C [Loteprednol Etabonate] (concentration: 25 µM), the cell count was 1.08 ± 0.067. OC(CNCC(O)C1CCc2cc(F)ccc2O1)C1CCc2cc(F)ccc2O1 (stereo not drawn) [Nebivolol·HCl] (concentration: 25 µM) showed a cell count of 0.483 ± 0.11. With N=C(N)c1ccc(OCCCCCOc2ccc(C(=N)N)cc2)cc1 [Pentamidine Isethionate] (concentration: 25 µM) the cell count was 0.601 ± 0.055. Nc1nc(O)c2ncn(CCC(CO)CO)c2n1 [Penciclovir] (concentration: 25 µM) showed a cell count of 0.993 ± 0.053. Compound CC1(C)S[C@@H]2[C@H](NC(=O)[C@H](N)c3ccccc3)C(=O)N2[C@H]1C(=O)O [Ampicillin Trihydrate] (concentration: 25 µM) has a cell count of 1.17 ± 0.068. For O=C(O)CCc1nc(-c2ccccc2)c(-c2ccccc2)o1 [Oxaprozin] (concentration: 2.5 µM), the cell count was 1.03 ± 0.013. CCN1CC(CCN2CCOCC2)C(c2ccccc2)(c2ccccc2)C1=O (stereo not drawn) [Doxapram·HCl] (concentration: 25 µM) gave a cell count of 1.01 ± 0.015. c1ccc2c(c1)CCCC2C1=NCCN1 (stereo not drawn) [Tetrahydrozoline·HCl] (concentration: 25 µM) was tested, and the cell count was 1.16 ± 0.094. Compound CO/N=C1\CN(c2nc3c(cc2F)c(=O)c(C(=O)O)cn3C2CC2)CC1CN (stereo not drawn) [Gemifloxacin] (concentration: 25 µM) has a cell count of 0.591 ± 0.16. C1N2CN3CN1CN(C2)C3 [Methenamine Hippurate] (concentration: 25 µM) gave a cell count of 0.89 ± 0.1. Work on CCCCNc1cc(C(=O)O)cc(S(N)(=O)=O)c1Oc1ccccc1 [Bumetanide] (concentration: 25 µM) yielded a cell count of 0.863 ± 0.022. In the case of COc1cc(NC(C)CCCN)c2ncccc2c1 (stereo not drawn) [Primaquine Phosphate] (concentration: 25 µM), the cell count is reported as 0.742 ± 0.042. With COc1c(N2C[C@@H]3CCCN[C@@H]3C2)c(F)cc2c(=O)c(C(=O)O)cn(C3CC3)c12 [Moxifloxacin·HCl] (concentration: 25 µM) the cell count was 0.632 ± 0.14. Cc1ccsc1C(=CCCN1CCC[C@@H](C(=O)O)C1)c1sccc1C [Tiagabine·HCl] (concentration: 25 µM) showed a cell count of 0.839 ± 0.013. O=P(O)(O)C(Sc1ccc(Cl)cc1)P(=O)(O)O [Tiludronate Disodium] (concentration: 25 µM) showed a cell count of 0.663 ± 0.15. CCCC(=O)O[C@]1(C(=O)COC(C)=O)CC[C@H]2[C@@H]3C[C@H](F)C4=CC(=O)C=C[C@]4(C)[C@@]3(F)[C@@H](O)C[C@@]21C [Difluprednate] (concentration: 25 µM) gave a cell count of 0.605 ± 0.14. Work on O=c1n(CCCN2CCN(c3cccc(Cl)c3)CC2)nc2ccccn12 [Trazodone·HCl] (concentration: 25 µM) yielded a cell count of 0.878 ± 0.048. In the case of C#C[C@]1(O)CC[C@H]2[C@@H]3CCC4=CC(=O)CC[C@@H]4[C@H]3CC[C@@]21C [Norethindrone] (concentration: 25 µM), the cell count is reported as 0.901 ± 0.084. C[N+](C)(C)CCOC(N)=O [Carbachol (Carbamylcholine ) Chloride] (concentration: 25 µM) showed a cell count of 1.13 ± 0.12. CCC1=C(C)CN(C(=O)NCCc2ccc(S(=O)(=O)NC(=O)N[C@H]3CC[C@H](C)CC3)cc2)C1=O [Glimepiride] (concentration: 25 µM) gave a cell count of 0.859 ± 0.076. CN(Cc1ccc(C(C)(C)C)cc1)Cc1cccc2ccccc12 [Butenafine·HCl] (concentration: 25 µM) gave a cell count of 0.793 ± 0.076. In the case of Cc1cn([C@H]2C[C@H](N=[N+]=[N-])[C@@H](CO)O2)c(=O)[nH]c1=O [Zidovudine (3'-Azido-3'-Deoxythymidine)] (concentration: 25 µM), the cell count is reported as 0.714 ± 0.027. Compound Cc1cccn2c(=O)c(-c3nnn[nH]3)cnc12 [Pemirolast Potassium] (concentration: 25 µM) has a cell count of 0.756 ± 0.11. Compound CC(=O)Oc1ccccc1C(=O)Nc1ncc([N+](=O)[O-])s1 [Nitazoxanide] (concentration: 2.5 µM) has a cell count of 0.862 ± 0.091. In the case of NS(=O)(=O)c1cc2c(cc1Cl)NCNS2(=O)=O [Hydrochlorothiazide] (concentration: 25 µM), the cell count is reported as 0.411 ± 0.088.
